The structures appear in SMILES notation. The source made the active and inactive calls.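 Rule for the calls, unless noted: active = visually confirmed hit in the image check and inhibition above 20%; inconclusive = visually confirmed hit but inhibition not above 20%; inactive = no visual hit in the image check.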

Test [1] can be described thus: inhibitors of TNFa-induced NFkB p65 translocation, primary screen, imaging, HUVEC, MLSMR starter and 10KST1 sets (AID 438;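 active = inhibition above 20% together with a positive visual image hit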;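 note: compound added about 3h40 before a 20 min TNFalpha stimulation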;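 for inhibition: signal is the nuclear over cytoplasmic p65 intensity ratio per well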). Conditions: HUVEC TNFa-induced p65 nuclear translocation; cell count: measured here: nuclei count (cytotoxicity indicator), at 2.08 µM; inhibition: at 2 µM, stronger effect = higher value, 0% TNFa-plus-vehicle, 100% no-TNFa wells.
Test [2] can be described thus: reduction of polyQ htt aggregates in cells – imaging, exon1htt(103Q)mCFP cells, high-content imaging, primary screen (AID 483;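 active = visual image review flags a hit and inhibition of aggregation exceeds 20%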;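 note: compound exposure lasted 3 days before fixation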;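 for nuclei count: percent of the per-plate median nuclei count of sample wells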). Conditions: exon1htt(103Q)mCFP cell line, aggregate imaging, at 2 µM; inhibition of aggregation: stronger effect = higher value; nuclei count: measured here: cell count, toxicity.
A short description of test [3]: endothelial E-selectin expression blockers – imaging, HUVEC, immunofluorescence, MLSMR starter and 10KST1 sets, primary screen (AID 487).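 For inhibition: signal is fraction of cell area covered by stained E-selectin grains.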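 For nuclei count: 100% = median nuclei count of all wells on the same plate.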 Conditions: HUVEC TNFalpha-induced E-selectin immunofluorescence imaging, at 2 µM; inhibition: stronger effect = higher value; nuclei count: measured here: cell number, toxicity.
Test [4] can be described thus: Primary imaging screen for DUSP6 inhibitors that restore phospho-Erk in transfected HeLa cells, chemical complementation (AID 609;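 active = compounds giving at least 50% inhibition in the cell-based MKP-3 phosphatase rescue imaging test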;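 for inhibition: phospho-Erk level distribution per well compared with pooled transfected vehicle control wells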). Conditions: HeLa MKP-3 transfected, phospho-Erk imaging KS statistic, at 10 µM, cells stimulated with TPA for 15 min.
Test [5] has as its target Dual specificity protein phosphatase 6 (Homo sapiens) (UniProt Q16828). The test is described as above. Conditions: HeLa MKP-3 transfected, phospho-Erk imaging KS statistic; at 10 µM; stronger effect = higher value; cells stimulated with TPA for 15 min.
Test [6] deals with Voltage-gated potassium channel subunit beta-2 (Rattus norvegicus) (UniProt P62483). The experiment in a line: inhibitors of rat Kvbeta2 reductase activity – biochemical, NADPH fluorescence, primary screen (AID 622;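 active = fluorescence slope higher than the sample average by over 3 SD, cut at about -0.22 in these data, passing the limit was not always enough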;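 note: slope of raw intensity against log time taken from 70 to 1610 s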). Conditions: recombinant KvBeta, 4-cyanobenzaldehyde reduction, at 10 µM, stronger effect = higher value.
Chain of Voltage-gated potassium channel subunit beta-2 (Rattus norvegicus) (P62483 whole entry, looked up): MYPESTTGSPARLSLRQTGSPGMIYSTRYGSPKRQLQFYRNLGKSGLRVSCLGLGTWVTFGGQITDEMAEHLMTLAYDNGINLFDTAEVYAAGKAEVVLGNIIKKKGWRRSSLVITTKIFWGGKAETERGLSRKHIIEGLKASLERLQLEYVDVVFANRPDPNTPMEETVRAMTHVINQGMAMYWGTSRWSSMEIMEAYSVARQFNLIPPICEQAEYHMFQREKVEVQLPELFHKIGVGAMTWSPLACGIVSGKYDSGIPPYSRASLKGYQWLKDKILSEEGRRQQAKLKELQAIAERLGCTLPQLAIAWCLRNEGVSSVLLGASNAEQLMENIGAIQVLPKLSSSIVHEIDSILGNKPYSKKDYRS
Test [7] shares this target. The test can be described thus: enhancers of rat Kvbeta2 NADPH turnover – biochemical, NADPH fluorescence, primary screen (AID 623;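 active = NADPH fluorescence slope more negative than the mean of all samples by about 3 SD, 99.7% confidence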;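 note: fluorescence intensity change per second fitted from 20 to 320 s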). Particulars: Recombinant KvBeta, NADPH fluorescence decrease slope, 10 min; at 10 µM; stronger effect = lower value.
The target of test [8] is Alpha-2C adrenergic receptor (Homo sapiens) (UniProt P18825). The test can be described thus: compounds altering alpha2C-coupled GIRK flux – cell-based, HEK293 alpha2C/GIRK1/2, thallium flux, primary screen (AID 624;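 active = fluorescence slope after compound addition differing from the mean of all screened samples at 99.7% confidence, in either direction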;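 note: slope of fluorescence ratio to pre-addition baseline per second over 15 to 24 s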). Conditions: thallium flux BTC fluorescence, at 10 µM, actives lie on both sides.
Chain of Alpha-2C adrenergic receptor (Homo sapiens) (P18825 whole entry, looked up): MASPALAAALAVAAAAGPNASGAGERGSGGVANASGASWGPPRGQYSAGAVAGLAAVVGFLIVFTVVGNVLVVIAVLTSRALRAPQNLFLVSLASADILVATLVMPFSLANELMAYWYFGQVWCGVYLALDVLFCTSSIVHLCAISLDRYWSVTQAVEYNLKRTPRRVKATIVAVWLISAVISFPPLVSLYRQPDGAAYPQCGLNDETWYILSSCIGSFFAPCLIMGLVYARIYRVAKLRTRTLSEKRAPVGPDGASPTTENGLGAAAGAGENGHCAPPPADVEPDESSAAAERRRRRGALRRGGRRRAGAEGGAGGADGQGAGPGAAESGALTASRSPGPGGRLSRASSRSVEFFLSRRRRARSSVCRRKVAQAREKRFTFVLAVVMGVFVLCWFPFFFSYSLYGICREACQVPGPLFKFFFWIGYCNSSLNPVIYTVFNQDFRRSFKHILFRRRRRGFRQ
The target of test [9] is Muscarinic acetylcholine receptor M4 (Homo sapiens) (UniProt P08173). The test can be described thus: M4-linked GIRK flux change, two-sided – cell-based, HEK293 M4/GIRK, thallium flux, BTC-AM, M4 allosteric agonist project, primary screen (AID 625;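 active = fluorescence slope after compound addition differing from the mean of all tested samples at 99.7% confidence, mostly higher but some lower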;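 note: thallium influx through GIRK channels coupled to M4 in HEK293 cells with BTC-AM dye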). Conditions: at 10 µM, actives lie on both sides.
Chain of Muscarinic acetylcholine receptor M4 (Homo sapiens) (P08173 whole entry, looked up): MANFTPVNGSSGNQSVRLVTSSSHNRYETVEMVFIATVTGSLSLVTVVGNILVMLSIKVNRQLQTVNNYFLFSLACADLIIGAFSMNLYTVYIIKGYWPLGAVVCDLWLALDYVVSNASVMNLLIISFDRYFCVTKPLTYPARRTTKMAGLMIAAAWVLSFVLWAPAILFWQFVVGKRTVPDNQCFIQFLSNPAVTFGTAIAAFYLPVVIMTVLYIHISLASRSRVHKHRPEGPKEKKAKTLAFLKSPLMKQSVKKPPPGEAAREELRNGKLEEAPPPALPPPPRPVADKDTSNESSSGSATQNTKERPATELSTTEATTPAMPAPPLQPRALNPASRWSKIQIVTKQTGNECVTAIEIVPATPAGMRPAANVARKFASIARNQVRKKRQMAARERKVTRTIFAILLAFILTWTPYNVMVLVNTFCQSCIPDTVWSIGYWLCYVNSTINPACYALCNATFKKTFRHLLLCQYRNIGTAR
Test [10] in a line: inhibitors of larval lipid processing in zebrafish, primary screen, whole organism, PED6 fluorescence, gall bladder and intestine (AID 686;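 active = a full or partial loss of lipid-probe fluorescence in the fish gall bladder, intestine or both, judged by eye; inactive = no fluorescence loss, or compound toxic to the fish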;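 note: larvae 5 to 7 days old with five fish per well; signal comes from phospholipase A2 cleavage of quenched PED6 carried via bile; overnight exposure to compound and PED6 before scoring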). Conditions: Zebrafish larvae PED6 lipid processing, fluorescence scoring; screened at 20 µM (by protocol).
A short description of test [11]: loss of swimming-algae plug formation – whole organism, Chlamydomonas reinhardtii, WT vs cilia-less mutant, absorbance, 96-well, primary screen (AID 463189;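 active = inhibition at or above 50% relative to wild type and mutant plate controls; inactive = inhibition below 50%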;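 note: 0% = wild type cc124 cells in DMSO and 100% = ciliumless bld1 mutant cells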). Conditions: Chlamydomonas reinhardtii gravitaxis, OD600 absorbance, 2 days; at 10 µM; stronger effect = higher value.
The nature of test [12]: blockers of RIG-like receptor reporter activation – cell-based, Sendai virus stimulus, luciferase, 10K MLSCN set, TLR/RLR signaling modifier project, primary screen (AID 602276;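 active = inhibition at or above 50% at 10 µM; inactive = inhibition below 50%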;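 note: firefly luciferase from ISG56 promoter only with Renilla not read in this screen; 0% = Sendai virus plus DMSO and 100% = medium plus DMSO without virus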). Conditions: HEK293 RL24 IRF3 luciferase reporter, at 10 µM, stronger effect = higher value. For orientation: In a reporter assay the amount or activity of a reporter protein is the signal.
Test [13] can be described thus: TLR3 IRF3 reporter activation blockers – cell-based, poly I:C stimulus, luciferase, 10K MLSCN set, primary screen (AID 602277;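 active = inhibition of the reporter signal at or above 50%; inactive = inhibition below 50%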). Conditions: HEK293-TLR3 RL24 IRF3 luciferase reporter, at 10 µM, stronger effect = higher value.
Where [14] appears, read: measured here: cell density z-score.
Setting [15] is: measured here: nuclear c-Myc green intensity z-score.
Setting [16] is: measured here: nuclear pErk red intensity z-score, stronger effect = higher value.

Chain of Dual specificity protein phosphatase 6 (Homo sapiens) (Q16828 whole entry, looked up): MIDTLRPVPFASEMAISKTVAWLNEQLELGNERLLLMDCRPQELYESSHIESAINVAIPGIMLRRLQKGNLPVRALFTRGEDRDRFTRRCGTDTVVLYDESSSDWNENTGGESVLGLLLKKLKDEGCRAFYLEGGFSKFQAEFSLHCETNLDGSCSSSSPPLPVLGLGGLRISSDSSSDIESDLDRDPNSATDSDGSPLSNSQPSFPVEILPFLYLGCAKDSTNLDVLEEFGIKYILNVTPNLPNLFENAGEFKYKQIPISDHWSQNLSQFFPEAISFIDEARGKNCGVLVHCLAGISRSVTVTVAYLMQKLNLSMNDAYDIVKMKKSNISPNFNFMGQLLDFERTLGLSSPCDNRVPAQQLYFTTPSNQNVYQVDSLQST

Usually inhibition stands for the change of the read-out against control, counted positive when it falls. Consider `Cc1ccc(NC(=O)CSC2=C(C#N)C(c3ccc4c(c3)OCO4)CC(=O)N2)cc1C` (stereo not given), for which the cell count in test [1] was 636. In addition, the inhibition is 1.6% (inactive) in [1]; -11.7% (inactive) in test [3]; 6.51% (inactive) in test [5]; 25.6% (inactive) in [11]; -18.5% (inactive) in test [12]; -9.47% (inactive) in test [13]. The inhibition of aggregation in test [2] is -10.3% (inactive). Further, the nuclei count in test [2] and in test [3] was 122% in each case. Besides, the values for the z-score in test [4] (setting [14]), in [4] (setting [15]) and in [4] (setting [16]) were 0.402, 0.339 and -0.3, respectively. Moreover, the fluorescence slope in test [6] is -0.486 (inactive); in test [9], 0.00748 (inactive). For the same compound, in test [7], the NADPH fluorescence slope was -2.7e-05 (inactive). The slope in test [8] was 0.00695 (inactive). Further, the outcome in test [10] was inactive.

Regarding `N#CC1=C(N)OC2=C(C(=O)CCC2)C1CCc1ccccc1` (stereo not given), the cell count in [1] is 620. For the same compound, the inhibition in [1] was 2.3% (inactive); in [3], -94.4% (inactive); in test [5], 2.92% (inactive); in [11], 33.2% (inactive); in test [12], 7.7% (inactive); in test [13], 15.7% (inactive). The inhibition of aggregation in test [2] is 21% (inactive). Moreover, the nuclei count in [2] and in test [3] was 110% in each case. In addition, the z-score in [4] (setting [14]) was 1.04; in test [4] (setting [15]), -0.525; in [4] (setting [16]), -0.374. In addition, the fluorescence slope is -0.527 (inactive) in test [6] and 0.00745 (inactive) in [9]. The NADPH fluorescence slope in [7] is -1.3e-05 (inactive). The slope in test [8] was 0.00639 (inactive). In addition, in test [10], the call was inactive.

As to `CCN(CC)CCOC(=O)C1(c2ccc(OC)c(OC)c2)CCCC1`, the cell count in [1] came to 540. Further, the inhibition in [1] is -5.7% (inactive); in test [3] it was -29.5% (inactive); in test [5], -13.3% (inactive); in test [11], 0.789% (inactive); in test [12], 13.2% (inactive); in test [13] it was 21% (inactive). Besides, in test [2], the inhibition of aggregation was -1% (inactive). For the same compound, the nuclei count in [2] and in [3] was 96.9% each time. Also, the figures for the z-score in test [4] (setting [14]), in test [4] (setting [15]) and in test [4] (setting [16]) were -0.552, -0.514 and -0.16, respectively. The results for the fluorescence slope in [6] and in test [9] were -0.513 (inactive) and 0.00575 (inactive), respectively. Moreover, in test [7], the NADPH fluorescence slope is -1.5e-05 (inactive). Also, the slope in test [8] is 0.00483 (inactive). Also, the compound was classed as inactive in test [10].

On to `Cc1cc(/C=c2/sc3nc4ccccc4n3c2=O)c(C)n1-c1ccccn1`, for which the cell count in [1] was determined as 477. Besides, the inhibition in test [1] was -8.3% (inactive); in test [3], -51.9% (inactive); in test [5], 1.04% (inactive); in [11], -7.65% (inactive); in test [12], 58.3% (active); in [13] it was 93% (active). In [2], the inhibition of aggregation is -17% (inactive). For the same compound, the nuclei count in test [2] turned out to be 105%; in test [3] it was 114%. For the same compound, the z-score is 0.162 in [4] (setting [14]), 1.46 in test [4] (setting [15]) and -0.242 in test [4] (setting [16]). For the same compound, the fluorescence slope in test [6] was -0.436 (inactive); in test [9], 0.00476 (inactive). The NADPH fluorescence slope in test [7] is -8.3e-05 (inactive). In addition, the slope in test [8] was 0.00546 (inactive). Further, the call in [10] was inactive.

Regarding `C=CCSc1nnc2n(CCc3ccccc3)c(=O)c3c4c(sc3n12)COC(C)(C)C4`, in test [1], the cell count came to 492. For the same compound, the inhibition is -1.7% (inactive) in test [1]; -100% (inactive) in test [3]; 9.91% (inactive) in test [5]; 28.7% (inactive) in [11]; 0.226% (inactive) in test [12]; -17.3% (inactive) in [13]. The inhibition of aggregation in test [2] is 3.5% (inactive). Also, the nuclei count came to 115% in test [2] and 135% in test [3]. In addition, the z-score in test [4] (setting [14]) was 1.51; in test [4] (setting [15]) it was -1.62; in test [4] (setting [16]), -0.504. The results for the fluorescence slope in test [6] and in [9] were -0.35 (inactive) and 0.0058 (inactive), respectively. For the same compound, the NADPH fluorescence slope in [7] is -1.2e-05 (inactive). Also, the slope in test [8] was 0.00563 (inactive). Besides, the compound was called inactive in [10].

The values are drawn from PubChem BioAssay.
